# Hits are enriched below; roughly 0.52% of the tested compounds scored in any of these assays.
# GAA inh = alpha-glucosidase (human) inhibition; AID 1466; actives 0.005% (n = 200,000); Potency, µM (titrated, usually from 76.9 µM), without a hit: top-dose activity change, negative = inhibition, usual class: inhibitors; P10253; purified human GAA, 4-MU-alpha-glucoside fluorescence;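 further: plate controls were uninhibited enzyme wells for no effect and no-enzyme background for full effect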
#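 AC50 values come from Hill fits of compound titrations (up to 77 uM) against 4 nM human enzyme. Substrate 4-methylumbelliferyl-alpha-D-pyranoside at 400 uM, pH 5.0 citrate buffer, 20 min room temperature; fluorescence Ex 365/Em 440 after alkaline stop.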
# LMNA splice mod = modulators of lamin A splicing. HeLa LMNA splicing GFP/RFP minigene ratio, 48 h. Potency, µM (series often up to 46.1 µM), without a hit: at the top dose ratio change, negative = inhibition, actives largely listed as inhibitors. actives 0.01% (n = 200,000). AID 1487; active means well fitted inhibition curve with a large enough effect in the signal ratio, with a control signal flat, not every such curve was filed as active; inconclusive means small, poorly fitted or top-dose-only effect, or effect the other way, or a change in a side signal; the % refers to the signal ratio
#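 S3 HeLa cells stably expressing lamin A-EGFP splicing minigene plus DsRed2, 600 cells/well, 48 h compound exposure at 37C. Laser-scanning cytometry; analysed as GFP (500-530 nm)/RFP (575-640 nm) total intensity ratio; 0.5% DMSO vehicle.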
# GAA spleen mod = lysosomal alpha-glucosidase (human) modulation; P10253; human spleen homogenate, 4-MU-alpha-glucoside fluorescence; Potency, µM (doses to about 79.9 µM), inactives show at the top dose activity change, negative = inhibition, hits mostly inhibitors; actives 0.006% (n = 240,000); AID 2112;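 further: 0% = enzyme with vehicle and -100% = no enzyme basal signal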
#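 AC50 values come from Hill-equation fits of concentration-response data, normalized to no-enzyme and full-activity controls. Enzyme source: 1 ug human spleen homogenate; 1 mM fluorogenic 4-MU glucoside, pH 5.0 citrate buffer, 37 C, 40 min.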
# GAA glycogen = GAA glycogen-cleavage inhibition or activation; AID 2100; recombinant GAA, glycogen substrate, Amplex Red glucose oxidase fluorescence; Potency, µM (series often up to 76.4 µM), inactives show at the top dose activity change, negative = inhibition, usual class: inhibitors; actives 0.38% (n = 300,000); P10253;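 further: 0% = full enzyme reaction and -100% = no-enzyme basal signal; the screen sought inhibitors and activators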
#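 Natural-substrate format: glycogen cleavage by 4 nM human enzyme, glucose read by Amplex Red coupling (Ex 573, Em 610 nm). Normalized to enzyme and no-enzyme controls.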
# Luc counter = blocks Kinase-Glo luciferase, a counter-screen artifact. Q27757. Kinase-Glo luciferase, ATP luminescence, 8 min. Potency, µM (top dose mostly 38.3 µM), inactives show at the top dose activity change, negative = inhibition, hits mostly inhibitors. actives 0.28% (n = 200,000); further: nearly all actives have a fitted effect of over 60% in size
#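 Inhibition of Kinase-Glo luciferase light generation was assessed at 10 uM ATP in pH 7.2 imidazole buffer, with luminescence measured after eight minutes at ambient temperature.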
# N370S GC mod = inhibitors or activators of N370S glucocerebrosidase for Gaucher disease; P04062; N370S GC spleen homogenate, 4MU-glucoside fluorescence; Potency, µM (titrated, usually from 59.4 µM), for the others: top-dose activity change, negative = inhibition, actives largely listed as inhibitors; actives 0.092% (n = 330,000); AID 2101;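 further: 0% = full enzyme activity and -100% = no enzyme basal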
# Starred values were filed as active, the others as inactive; ? = inconclusive; . = not tested or not shown; [ ] = dose if it differs, or a comment. Unless noted, the call rests on the fitted dose curve; in most records, active means well fitted curve in the direction sought with a large enough effect; inconclusive means small, poorly fitted or top-dose-only effect, or another doubt; inactive means no such curve, though single readings can be large; an effect the other way counts as inactive or inconclusive. Unless noted, on the % scale 0 is the no-effect control and ±100 the full control effect; potency means the concentration at half of the fitted maximal effect.
SMILES,GAA inh,LMNA splice mod,GAA spleen mod,GAA glycogen,Luc counter,N370S GC mod
COc1ccc(OC)c(N=C2C(=O)Nc3ccccc32)c1,?,9%,-2%,31µM*,-1%,-1%
O=c1c2ccccc2cnn1-c1nc2ccccc2[nH]1,2%,17%[9.22 µM],-7%,2%,2µM*,-1%
COc1ccccc1C(=O)O/N=C(\N)c1ccccn1,.,.,3%,3%,.,-12%
COc1ccc(OCCn2cc(/C(N)=N/O)c3ccccc32)cc1,?,-13%,-5%,12µM*,3%,-15%
Cc1ccc(O)c(N)c1,.,.,7%,.,.,-11%
O=C(Nc1ccc(NC(=O)c2ccco2)cc1)c1ccc2c(c1)OCCO2,0%,4%[46 µM],-1%,-19%,-8%,-16%
O=C(OCC(=O)c1cccs1)c1ccccc1,-4%,4%,-2%,-2%,8.9µM*,10%
Cc1ccc(NC(=O)c2cc(S(=O)(=O)N3CCC(C)CC3)cn2C)cc1Cl,.,-4%[46 µM],.,.,.,.
CCCCN(CC)S(=O)(=O)c1ccc(C(=O)N(CCCN(C)C)c2nc3cc(C)cc(C)c3s2)cc1,-5%,.,5%,16%,-1%,?
COc1ccc(/C=N/NC(=O)C(=O)NCC2CCCO2)cc1 (stereo unspecified),-3%,-8%,-5%,-5%,-2%,1%
Cc1c(N=Cc2ccc[nH]2)c(=O)n(-c2ccccc2)n1C,1%,2%,2%,22µM*,9%,3%
O=c1/c(=C/c2ccccn2)sc2nc3ccccc3n12,-6%,?,-9%,0%,13µM*,-2%
COc1c(F)c(F)c(C(=O)Nc2ccc(N3CCN(C(C)=O)CC3)c(Cl)c2)c(F)c1F,-3%,?,-1%,-1%,-5%,11µM*
CCc1ccc(OC2=NS(=O)(=O)c3ccccc32)cc1,-2%,.,-4%,-8%,-1%,-11%
Cc1cc(C)cc(N(CC(=O)Nc2cccc(C)c2C)S(=O)(=O)c2c(C)[nH]c(=O)[nH]c2=O)c1,.,.,.,12%[76.3 µM],.,2.5µM*
Cn1ccc2cc(-c3ccc4ncnc(NCc5cccc(F)c5)c4c3)ccc21,.,.,.,.,.,-3%
Nc1n[nH]c(-c2ccc(Br)cc2)c1Cl,?,-2%,?,13µM*,1%,-20%
COc1cccc(C=Nc2ccc3c(c2)OCCO3)c1O,-11%,9%,6%,?,7.9µM*,-1%
O=C(CN1CC(=O)Oc2ccccc21)OCC(=O)c1cccc(Br)c1,5%,?,-3%,8.8µM*,-1%,-18%
CS(=O)(=O)c1ccc2c(c1)sc1nc(=O)c(/C=C3/C=CC(=O)C(O)=C3)c(N)n12,?,.,-12%,8.9µM*,.,-14%
Cn1c(/C=C/c2ccccc2)nc2ccccc21,7%,.,6%,6%,7.1µM*,10%
COc1ccc2nc3c(nc2c1)C(=O)c1ccccc1-3,.,.,.,.,-8%,.
CC(=O)Nc1ccc(S(=O)(=O)Nc2nc3ccccc3nc2Nc2ccc(O)cc2)cc1,.,.,4%,18µM*,.,-24%
O=C(CSCc1ccccc1Cl)NN=C1CCCCCC1,-10%,-2%,-4%,1%,4%,-2%
Cc1ccc2nc(-c3ccccc3O)c(Nc3ccc4c(c3)OCCO4)n2c1,-7%,-5%,-4%,3%,5%,-9%
O=C(O)c1ccccc1NC(=O)N1c2ccccc2Sc2ccccc21,.,.,.,18µM*,.,.
COc1ccc(C2C(CC(=O)O)=C(O)C(=O)N2c2ccccc2)cc1 (stereo unspecified),8%,?,-1%,14µM*,-8%,-13%
Cc1nc(Nc2ccc(S(N)(=O)=O)cc2)sc1-c1ccccc1,.,.,.,6%,.,1%
O=C(OCC1OC(OC(=O)c2cc(O)c(O)c(OC(=O)c3cc(O)c(O)c(O)c3)c2)[C@@H](OC(=O)c2cc(O)c(O)c(OC(=O)c3cc(O)c(O)c(O)c3)c2)C(OC(=O)c2cc(O)c(O)c(OC(=O)c3cc(O)c(O)c(O)c3)c2)C1OC(=O)c1cc(O)c(O)c(OC(=O)c2cc(O)c(O)c(O)c2)c1)c1cc(O)c(O)c(OC(=O)c2cc(O)c(O)c(O)c2)c1 (stereo partly specified),.,?,?,.,9%,?
C1CCc2nnc(-c3nnc4n3CCCCC4)n2CC1,-1%,-6%,-14%,4%,1%,-2%
